Screens as filed in PubChem BioAssay.
Rows were chosen to be rich in hits. Some 3% of all compounds tested hit in one or more screens of this group.
Peg3 promoter: Peg3 promoter activity inhibition; HeLa PEG-Prom luciferase reporter, luminescence, overnight; inhibition, % at 20 µM; hit rate 1.7% among 360,000; AID 588405;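 active = inhibition of at least 50% at 20 µM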
EWS-Fli inh: inhibitors of EWS/Fli oncoprotein transcriptional activity | A673 NR0B1-luciferase reporter, viability-normalised | inhibition, % at 12.6 µM | hit rate 0.67% among 350,000 | AID 651661;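 active = mean inhibition of at least 50% after viability correction, with every replicate also passing that limit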;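 note: firefly luciferase signal divided by Alamar Blue viability fluorescence both relative to DMSO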
MITF TRPM1 inh: inhibitors of MITF-driven TRPM1 promoter in melanoma cells. SK-MEL-5 TRPM1 promoter luciferase, 24 h. inhibition, % at 12.5 µM. AID 488899. hit rate 0.83% among 330,000;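 active = mean inhibition across replicates of 60% or more, whatever share of single replicates reaches that level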
ABHD5 PLIN5 PPI: blocks binding of human ABHD5 to perilipin-5; inhibition, % at 4 µM; AID 602281; Split G. princeps luciferase complementation, luminescence, 4 h; hit rate 0.78% among 360,000; Q00G26+Q8WTS1;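 active = inhibition above the mean inhibition across every tested compound plus 3 SD, cut at about 22% in these data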
Target sequence (Q00G26 whole entry, looked up): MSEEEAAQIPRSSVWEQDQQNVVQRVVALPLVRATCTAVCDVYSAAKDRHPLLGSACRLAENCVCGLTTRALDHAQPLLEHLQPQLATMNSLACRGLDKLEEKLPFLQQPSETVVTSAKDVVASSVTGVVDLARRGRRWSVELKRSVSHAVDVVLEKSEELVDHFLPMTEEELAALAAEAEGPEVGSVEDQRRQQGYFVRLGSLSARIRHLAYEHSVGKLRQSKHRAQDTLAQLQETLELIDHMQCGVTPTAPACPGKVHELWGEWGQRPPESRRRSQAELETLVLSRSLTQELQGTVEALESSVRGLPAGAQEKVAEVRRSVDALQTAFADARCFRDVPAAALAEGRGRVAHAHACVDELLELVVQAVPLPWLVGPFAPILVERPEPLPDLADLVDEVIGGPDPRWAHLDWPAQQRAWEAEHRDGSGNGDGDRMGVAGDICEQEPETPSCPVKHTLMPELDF
Target sequence (Q8WTS1 whole entry, looked up): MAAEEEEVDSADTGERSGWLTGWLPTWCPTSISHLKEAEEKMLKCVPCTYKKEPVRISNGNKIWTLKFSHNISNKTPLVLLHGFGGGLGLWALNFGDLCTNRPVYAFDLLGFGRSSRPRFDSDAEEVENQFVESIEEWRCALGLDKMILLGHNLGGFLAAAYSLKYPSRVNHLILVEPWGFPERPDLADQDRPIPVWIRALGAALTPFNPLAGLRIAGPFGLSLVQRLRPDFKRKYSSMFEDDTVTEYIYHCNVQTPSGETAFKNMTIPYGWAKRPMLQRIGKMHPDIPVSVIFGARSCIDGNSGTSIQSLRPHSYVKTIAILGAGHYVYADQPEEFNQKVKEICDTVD
Shn3 3UTR inh: reduces Shn3 3'UTR luciferase signal in osteoblasts; Clone20 osteoblast Shn3 3'UTR firefly luciferase, 24 h; inhibition, % at 12.5 µM; hit rate 0.52% among 360,000;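 active = mean inhibition of at least 75% with every replicate also reaching 75%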
PAX8 inh HTS: lowers PAX8-driven luciferase in RMG-I cells | RMG-I TPO-luciferase reporter, SteadyGlo, 24 h | AID 652154 | inhibition, % at 12.6 µM | hit rate 1.2% among 360,000;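 active = mean replicate inhibition at least 60% with every replicate also reaching 60%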;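 note: luciferase light reporting Pax8 driven TPO promoter activity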
Hits are given with their value.

What do the screens show for `COc1cccc(S(=O)(=O)Nc2ccc3c(c2)C(=O)N(C)[C@H]2CC[C@H](CC(=O)Nc4ccc(C(C)C)cc4)O[C@@H]2CO3)c1`?
EWS-Fli inh: inactive; PAX8 inh HTS: 66

How did COc1cccc(CNC(=O)C[C@@H]2C=C[C@H](NC(=O)C3CC3)[C@@H](CO)O2)c1 do in these assays?
EWS-Fli inh: inactive; PAX8 inh HTS: inactive

Results for N/C(=N\N=C/c1ccc(Br)cc1)N/N=C\c1ccc(Br)cc1 ?
Peg3 promoter: 102; EWS-Fli inh: inactive; MITF TRPM1 inh: inactive; ABHD5 PLIN5 PPI: inactive; Shn3 3UTR inh: inactive; PAX8 inh HTS: inactive

How did O=C(NC1CCCCC1)[C@H]1[C@H](CO)[C@H]2Cn3c(cccc3=O)[C@H]2N1CC1CCOCC1 do in these assays?
EWS-Fli inh: inactive

Results for O=C1SCCN1N=Cc1ccc([N+](=O)[O-])o1 ?
Peg3 promoter: inactive; EWS-Fli inh: inactive; MITF TRPM1 inh: 66; ABHD5 PLIN5 PPI: inactive; Shn3 3UTR inh: inactive; PAX8 inh HTS: inactive

How did C[C@@H]1CCCCO[C@H](CN(C)S(=O)(=O)c2ccc(Cl)cc2)[C@H](C)CN([C@@H](C)CO)C(=O)c2cc(NS(=O)(=O)c3ccccc3)ccc2O1 do in these assays?
EWS-Fli inh: inactive; PAX8 inh HTS: inactive

How did NS(=O)(=O)c1ccc(N=Nc2c(-c3ccccc3)[nH]n(-c3nc(-c4ccccc4)cs3)c2=O)cc1 do in these assays?
Peg3 promoter: 71; MITF TRPM1 inh: inactive; ABHD5 PLIN5 PPI: inactive; Shn3 3UTR inh: inactive; PAX8 inh HTS: inactive

Results for Cc1ccccc1-n1c(SCC(=O)N/N=C/c2c(C)nn(-c3ccccc3)c2C)nc2ccccc2c1=O ?
Peg3 promoter: 54; EWS-Fli inh: inactive; MITF TRPM1 inh: inactive; ABHD5 PLIN5 PPI: inactive; Shn3 3UTR inh: inactive; PAX8 inh HTS: inactive

How did NCC[C@H]1CC[C@@H](NC(=O)CCN2CCCCC2)[C@H](CO)O1 do in these assays?
EWS-Fli inh: inactive; PAX8 inh HTS: inactive

How did CCOC(=O)C1=C(c2ccccc2)NC(SCC(=O)Nc2cccc(C)c2)=C(C#N)C1c1ccco1 (stereo not drawn) do in these assays?
Peg3 promoter: 70.4; MITF TRPM1 inh: inactive; ABHD5 PLIN5 PPI: inactive; Shn3 3UTR inh: inactive

Results for CCOC(=O)N=Nc1c(O)n(CC(=O)OC)c2ccccc12 ?
Peg3 promoter: inactive; MITF TRPM1 inh: inactive; ABHD5 PLIN5 PPI: inactive; Shn3 3UTR inh: inactive; PAX8 inh HTS: inactive

Results for CC(C)c1ccc(S(=O)(=O)c2nnn3c2nc(N2CCCCC2)c2ccccc23)cc1 ?
Peg3 promoter: inactive; MITF TRPM1 inh: inactive; ABHD5 PLIN5 PPI: inactive; Shn3 3UTR inh: inactive; PAX8 inh HTS: inactive

Results for CC(=O)Nc1ccc2c(CSc3nnc(-c4cccnc4)n3-c3ccc(C)cc3C)cc(=O)oc2c1 ?
Peg3 promoter: inactive; MITF TRPM1 inh: inactive; ABHD5 PLIN5 PPI: inactive; Shn3 3UTR inh: inactive; PAX8 inh HTS: inactive

Results for C[C@H](CO)N1C[C@H](C)[C@H](CN(C)Cc2ccc(C(=O)O)cc2)Oc2ccc(NC(=O)Nc3cccc4ccccc34)cc2C1=O ?
EWS-Fli inh: inactive; PAX8 inh HTS: inactive

Results for CC(C)CC[n+]1ccccc1/C=C/c1ccc(N(C)C)cc1 ?
Peg3 promoter: inactive; EWS-Fli inh: inactive; MITF TRPM1 inh: 73; ABHD5 PLIN5 PPI: inactive; Shn3 3UTR inh: inactive; PAX8 inh HTS: 82

Results for C[C@@H]1CCCCO[C@H](CN(C)Cc2ccc3c(c2)OCO3)[C@@H](C)CN([C@@H](C)CO)C(=O)c2cc(NC(=O)Nc3cccc4ccccc34)ccc2O1 ?
EWS-Fli inh: 64; PAX8 inh HTS: inactive

Results for COc1ccc(NC(=O)N(C)C[C@@H]2OCCCC[C@H](C)Oc3ccc(NC(=O)CCC(F)(F)F)cc3C(=O)N([C@H](C)CO)C[C@H]2C)cc1 ?
EWS-Fli inh: inactive; PAX8 inh HTS: inactive

What do the screens show for `C/C=C/c1ccc([C@@H]2[C@@H](CO)N3C(=O)CN(Cc4ccc(C(=O)OC)cc4)C[C@@H]23)cc1`?
EWS-Fli inh: inactive; PAX8 inh HTS: inactive

How did CC(C)CC(N)c1csc(NC(=O)Nc2ccccc2-c2ccccc2)n1 (stereo not drawn) do in these assays?
Peg3 promoter: 103.7; EWS-Fli inh: inactive; ABHD5 PLIN5 PPI: inactive; Shn3 3UTR inh: inactive; PAX8 inh HTS: inactive

Results for O=C(Nc1ccc(F)cc1)N1C[C@H]2[C@@H](c3ccccc31)[C@H](CO)N2C(=O)Cc1ccccc1 ?
EWS-Fli inh: inactive; PAX8 inh HTS: inactive

What do the screens show for `CCOC(=O)c1cc2sccc2n1CC(=O)N1c2ccccc2CC1C` (stereo not drawn)?
Peg3 promoter: 72; MITF TRPM1 inh: 63; ABHD5 PLIN5 PPI: inactive; Shn3 3UTR inh: inactive

What do the screens show for `Cc1ccc(-n2ncc(Br)c(Br)c2=O)cc1`?
Peg3 promoter: 102.2; MITF TRPM1 inh: 83.4; ABHD5 PLIN5 PPI: inactive; Shn3 3UTR inh: 95.6

What do the screens show for `OC(COCC(F)(F)C(F)(F)C(F)(F)C(F)F)Cn1c2ccc(Cl)cc2c2cc(Cl)ccc21` (stereo not drawn)?
Peg3 promoter: 63.2; MITF TRPM1 inh: inactive; ABHD5 PLIN5 PPI: inactive; Shn3 3UTR inh: inactive

What do the screens show for `CN1CCN(c2ccc(NC(=O)c3cc4ccccc4o3)cc2)CC1`?
Peg3 promoter: inactive; EWS-Fli inh: inactive; MITF TRPM1 inh: inactive; ABHD5 PLIN5 PPI: inactive; Shn3 3UTR inh: inactive; PAX8 inh HTS: inactive

How did O=C(NC[C@@H]1CC[C@@H]2[C@@H](CN2Cc2cc(-c3ccccc3)on2)O1)c1ccc2c(c1)OCO2 do in these assays?
EWS-Fli inh: inactive

What do the screens show for `C[C@H]1CN([C@@H](C)CO)S(=O)(=O)c2ccc(-c3ccc(F)cc3)cc2O[C@@H]1CN(C)C(=O)C1CCC1`?
EWS-Fli inh: inactive

How did CCc1ccc(NC(=O)Cn2c3[n+](c4c(F)c(F)ccc42)CCCCC3)cc1 do in these assays?
Peg3 promoter: inactive; EWS-Fli inh: inactive; MITF TRPM1 inh: inactive; ABHD5 PLIN5 PPI: inactive; Shn3 3UTR inh: inactive; PAX8 inh HTS: 76

What do the screens show for `Cc1cccn2c(=O)c3cc(C(=O)NC4CCCCC4)c(=N)n(Cc4ccccc4)c3nc12`?
Peg3 promoter: 54; EWS-Fli inh: inactive; MITF TRPM1 inh: inactive; ABHD5 PLIN5 PPI: inactive; Shn3 3UTR inh: inactive; PAX8 inh HTS: inactive

What do the screens show for `CN1CCN(C(=O)C[C@H]2CC[C@H](NS(=O)(=O)c3cccc(F)c3)[C@@H](CO)O2)CC1`?
EWS-Fli inh: inactive; PAX8 inh HTS: inactive
